The target in one experiment is T1, GST-Dm-Relish (Drosophila melanogaster, UniProt Q94527 99-473).
T1 sequence: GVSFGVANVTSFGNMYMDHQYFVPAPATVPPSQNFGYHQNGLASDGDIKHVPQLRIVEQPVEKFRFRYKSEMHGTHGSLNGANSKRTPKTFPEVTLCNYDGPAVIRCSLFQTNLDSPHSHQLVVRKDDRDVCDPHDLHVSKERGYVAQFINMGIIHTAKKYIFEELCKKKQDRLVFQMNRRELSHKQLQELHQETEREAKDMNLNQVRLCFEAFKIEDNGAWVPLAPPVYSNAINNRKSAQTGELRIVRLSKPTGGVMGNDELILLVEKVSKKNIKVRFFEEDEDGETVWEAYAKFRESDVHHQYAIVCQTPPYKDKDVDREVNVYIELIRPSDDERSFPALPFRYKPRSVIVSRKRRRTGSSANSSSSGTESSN
Description: protein-binding microarray (PBM); PBM: ~300 nM protein, 6 mM HEPES pH 7.8, 80 mM KCl, 0.5 mM EDTA, 0.5 mM EGTA, 6% glycerol, 35 ng/ul poly-dIdC, 1% milk, 1 h, room temperature; Ap Aiptasia and Nv Nematostella (sea anemones) / Co Capsaspora / Aq Amphimedon (sponge) / Dm Drosophila / Hu human; RHD is the Rel homology domain; high values mean tight binding. Conditions: dsDNA, one strand shown.
Sequence “CCGATTAACATCACTAATTTCCCTGATGTTAATCGGGTCTTGATTCGCTTGACGCTGCTG” had a binding signal of 2.5 z-score.
Same read-out and setting: next, “CCGATTAACATCAGGAATTCCCATGATGTTAATCGGGTCTTGATTCGCTTGACGCTGCTG”: 7.97 z-score.
With “CCGATTAACATCAAAAATCCCTATGATGTTAATCGGGTCTTGATTCGCTTGACGCTGCTG”, the binding signal is 6.49 z-score.
“CCGATTAACATCAAACCCCCCCATGATGTTAATCGGGTCTTGATTCGCTTGACGCTGCTG” gave a binding signal of 6.81 z-score.
On the same count and under the same terms, next, “CCGATTAACATCAGGGAGATTTGTGATGTTAATCGGGTCTTGATTCGCTTGACGCTGCTG”: 1.8 z-score; “CCGATTAACATCAGCCCCCCCCATGATGTTAATCGGGTCTTGATTCGCTTGACGCTGCTG”: 4.42 z-score.
Still for that read-out and setting: next, “CCGATTAACATCAAATCATCCCCTGATGTTAATCGGGTCTTGATTCGCTTGACGCTGCTG”: 4.06 z-score.
On to “CCGATTAACATCAGGGGGGGTCATGATGTTAATCGGGTCTTGATTCGCTTGACGCTGCTG”, for which the binding signal is 3.85 z-score.
Still for that read-out and setting: next, “CCGATTAACATCAGGGGAACACATGATGTTAATCGGGTCTTGATTCGCTTGACGCTGCTG”: 4.31 z-score; “CCGATTAACATCAATTTTTCCCATGATGTTAATCGGGTCTTGATTCGCTTGACGCTGCTG”: 1.64 z-score.
As for “CCGATTAACATCACAGGGAATTCTGATGTTAATCGGGTCTTGATTCGCTTGACGCTGCTG”, the binding signal amounted to 3.71 z-score.
The same measure, in the same setting: the same measure for “CCGATTAACATCACATTGTCCCCTGATGTTAATCGGGTCTTGATTCGCTTGACGCTGCTG”: 1.73 z-score; for “CCGATTAACATCAGTAACTCCCTTGATGTTAATCGGGTCTTGATTCGCTTGACGCTGCTG”: 2.91 z-score.
Still for that read-out and setting: next, “CCGATTAACATCACCCGTTTCCCTGATGTTAATCGGGTCTTGATTCGCTTGACGCTGCTG”: 1.19 z-score.
Take “CCGATTAACATCACGGGAAGTCCTGATGTTAATCGGGTCTTGATTCGCTTGACGCTGCTG”: the binding signal worked out at 7.73 z-score.
Same read-out and setting: next, “CCGATTAACATCAGGGGAGTAAATGATGTTAATCGGGTCTTGATTCGCTTGACGCTGCTG”: 1.91 z-score; “CCGATTAACATCAATCACCCCCATGATGTTAATCGGGTCTTGATTCGCTTGACGCTGCTG”: 1.86 z-score.
“CCGATTAACATCAGGAGTTTCCCTGATGTTAATCGGGTCTTGATTCGCTTGACGCTGCTG” returned a binding signal of 4.94 z-score.
“CCGATTAACATCAGGATGTTCCCTGATGTTAATCGGGTCTTGATTCGCTTGACGCTGCTG” registered a binding signal of 1.99 z-score.
Still for that read-out and setting: next, “CCGATTAACATCATCCCCCCCCATGATGTTAATCGGGTCTTGATTCGCTTGACGCTGCTG”: 4.5 z-score; “CCGATTAACATCAGGGGGGCACCTGATGTTAATCGGGTCTTGATTCGCTTGACGCTGCTG”: 3.62 z-score; “CCGATTAACATCACCGCCCCCCCTGATGTTAATCGGGTCTTGATTCGCTTGACGCTGCTG”: 4.88 z-score.
Still for that read-out and setting: next, “CCGATTAACATCACGTCCCCCCCTGATGTTAATCGGGTCTTGATTCGCTTGACGCTGCTG”: 4.38 z-score; “CCGATTAACATCAGGGGAGCACCTGATGTTAATCGGGTCTTGATTCGCTTGACGCTGCTG”: 4.91 z-score; “CCGATTAACATCACGGGATTTACTGATGTTAATCGGGTCTTGATTCGCTTGACGCTGCTG”: 7.12 z-score.
Still for that read-out and setting: the same measure for “CCGATTAACATCACTGGGATTTCTGATGTTAATCGGGTCTTGATTCGCTTGACGCTGCTG”: 5.55 z-score.
“CCGATTAACATCAGGATAATCCCTGATGTTAATCGGGTCTTGATTCGCTTGACGCTGCTG” yielded a binding signal of 2.88 z-score.
“CCGATTAACATCAATTACCCCCCTGATGTTAATCGGGTCTTGATTCGCTTGACGCTGCTG” came in with a binding signal of 4.49 z-score.
On to “CCGATTAACATCAGATTTCCCACTGATGTTAATCGGGTCTTGATTCGCTTGACGCTGCTG”, for which the binding signal turned out to be 2.02 z-score.
Same read-out and setting: the same measure for “CCGATTAACATCAGAATTACCCATGATGTTAATCGGGTCTTGATTCGCTTGACGCTGCTG”: 1.97 z-score.
Still for that read-out and setting: the same measure for “CCGATTAACATCAAGGGGGTAAATGATGTTAATCGGGTCTTGATTCGCTTGACGCTGCTG”: 2.72 z-score.
The sequence “CCGATTAACATCAACGGGAATTCTGATGTTAATCGGGTCTTGATTCGCTTGACGCTGCTG” registered a binding signal of 4.15 z-score.
The same measure, in the same setting: the same measure for “CCGATTAACATCAGGGAATTGTATGATGTTAATCGGGTCTTGATTCGCTTGACGCTGCTG”: 1.21 z-score; for “CCGATTAACATCAGTAATTCCCATGATGTTAATCGGGTCTTGATTCGCTTGACGCTGCTG”: 7.23 z-score; for “CCGATTAACATCACGGGACTCCCTGATGTTAATCGGGTCTTGATTCGCTTGACGCTGCTG”: 8.72 z-score.
With “CCGATTAACATCAGGGGGTACCCTGATGTTAATCGGGTCTTGATTCGCTTGACGCTGCTG”, the binding signal came to 6.71 z-score.

A further experiment has as its target T2, GST-Aq-NF-kB (Amphimedon queenslandica, UniProt A9Y5G7 2-389).
T2 sequence: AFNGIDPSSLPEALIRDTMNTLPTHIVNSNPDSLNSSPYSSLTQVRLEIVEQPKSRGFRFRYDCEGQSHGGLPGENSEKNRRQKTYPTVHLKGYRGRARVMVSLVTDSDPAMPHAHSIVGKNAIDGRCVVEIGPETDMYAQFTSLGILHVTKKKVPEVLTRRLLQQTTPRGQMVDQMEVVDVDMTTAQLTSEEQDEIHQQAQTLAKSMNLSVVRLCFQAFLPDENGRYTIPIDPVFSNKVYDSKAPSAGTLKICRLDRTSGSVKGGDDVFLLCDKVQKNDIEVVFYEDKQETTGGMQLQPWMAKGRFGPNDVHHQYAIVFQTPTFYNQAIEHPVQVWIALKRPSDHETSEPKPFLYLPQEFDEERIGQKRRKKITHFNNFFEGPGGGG
The description is as above. Particulars: dsDNA, one strand shown.
“CCGATTAACATCACTAATTTCCCTGATGTTAATCGGGTCTTGATTCGCTTGACGCTGCTG” displayed a binding signal of 4.09 z-score.
Sequence “CCGATTAACATCAGGAATTCCCATGATGTTAATCGGGTCTTGATTCGCTTGACGCTGCTG” showed a binding signal of 7.09 z-score.
With “CCGATTAACATCAAAAATCCCTATGATGTTAATCGGGTCTTGATTCGCTTGACGCTGCTG”, the binding signal came out at 5.85 z-score.
Still for that read-out and setting: next, “CCGATTAACATCAAACCCCCCCATGATGTTAATCGGGTCTTGATTCGCTTGACGCTGCTG”: 5.02 z-score.
Still for that read-out and setting: the same measure for “CCGATTAACATCAGGGAGATTTGTGATGTTAATCGGGTCTTGATTCGCTTGACGCTGCTG”: 4.63 z-score.
On to “CCGATTAACATCAGCCCCCCCCATGATGTTAATCGGGTCTTGATTCGCTTGACGCTGCTG”, for which the binding signal was 4.51 z-score.
In turn, “CCGATTAACATCAAATCATCCCCTGATGTTAATCGGGTCTTGATTCGCTTGACGCTGCTG” returned a binding signal of 5.27 z-score.
Still for that read-out and setting: next, “CCGATTAACATCATGATGGGAAATGATGTTAATCGGGTCTTGATTCGCTTGACGCTGCTG”: 1.64 z-score.
Take “CCGATTAACATCAGGGGGGGTCATGATGTTAATCGGGTCTTGATTCGCTTGACGCTGCTG”: the binding signal came out at 3.54 z-score.
Same read-out and setting: next, “CCGATTAACATCAGGGGAACACATGATGTTAATCGGGTCTTGATTCGCTTGACGCTGCTG”: 4.1 z-score; “CCGATTAACATCAATTTTTCCCATGATGTTAATCGGGTCTTGATTCGCTTGACGCTGCTG”: 3.27 z-score.
On to “CCGATTAACATCAGGGACAAAAATGATGTTAATCGGGTCTTGATTCGCTTGACGCTGCTG”, for which the binding signal worked out at 2.39 z-score.
In turn, “CCGATTAACATCACAGGGAATTCTGATGTTAATCGGGTCTTGATTCGCTTGACGCTGCTG” registered a binding signal of 4.62 z-score.
In turn, “CCGATTAACATCACATTGTCCCCTGATGTTAATCGGGTCTTGATTCGCTTGACGCTGCTG” yielded a binding signal of 3.26 z-score.
In turn, “CCGATTAACATCAGTAACTCCCTTGATGTTAATCGGGTCTTGATTCGCTTGACGCTGCTG” showed a binding signal of 3.78 z-score.
On the same count and under the same terms, next, “CCGATTAACATCACCCGTTTCCCTGATGTTAATCGGGTCTTGATTCGCTTGACGCTGCTG”: 3.03 z-score; “CCGATTAACATCACGGGAAGTCCTGATGTTAATCGGGTCTTGATTCGCTTGACGCTGCTG”: 6 z-score; “CCGATTAACATCAGGGGAGTAAATGATGTTAATCGGGTCTTGATTCGCTTGACGCTGCTG”: 3 z-score.
Take “CCGATTAACATCAATCACCCCCATGATGTTAATCGGGTCTTGATTCGCTTGACGCTGCTG”: the binding signal stood at 3.32 z-score.
As for “CCGATTAACATCAGGAGTTTCCCTGATGTTAATCGGGTCTTGATTCGCTTGACGCTGCTG”, the binding signal was determined as 8.06 z-score.
The same measure, in the same setting: next, “CCGATTAACATCAGGATGTTCCCTGATGTTAATCGGGTCTTGATTCGCTTGACGCTGCTG”: 4.33 z-score; “CCGATTAACATCATCCCCCCCCATGATGTTAATCGGGTCTTGATTCGCTTGACGCTGCTG”: 5.38 z-score.
Same read-out and setting: next, “CCGATTAACATCAGGGAAAGGTATGATGTTAATCGGGTCTTGATTCGCTTGACGCTGCTG”: 3.59 z-score.
Same read-out and setting: the same measure for “CCGATTAACATCAGGGGGGCACCTGATGTTAATCGGGTCTTGATTCGCTTGACGCTGCTG”: 4.5 z-score; for “CCGATTAACATCACCGCCCCCCCTGATGTTAATCGGGTCTTGATTCGCTTGACGCTGCTG”: 4.3 z-score.
“CCGATTAACATCACGTCCCCCCCTGATGTTAATCGGGTCTTGATTCGCTTGACGCTGCTG” came in with a binding signal of 4.49 z-score.
In turn, “CCGATTAACATCAGGGGAGCACCTGATGTTAATCGGGTCTTGATTCGCTTGACGCTGCTG” yielded a binding signal of 4.81 z-score.
On the same count and under the same terms, next, “CCGATTAACATCACGGGATTTACTGATGTTAATCGGGTCTTGATTCGCTTGACGCTGCTG”: 3.52 z-score; “CCGATTAACATCACTGGGATTTCTGATGTTAATCGGGTCTTGATTCGCTTGACGCTGCTG”: 2.37 z-score.
Same read-out and setting: next, “CCGATTAACATCAGGATAATCCCTGATGTTAATCGGGTCTTGATTCGCTTGACGCTGCTG”: 5.24 z-score.
Turning to “CCGATTAACATCAATTACCCCCCTGATGTTAATCGGGTCTTGATTCGCTTGACGCTGCTG”, the binding signal is 5.14 z-score.
On the same count and under the same terms, next, “CCGATTAACATCAGATTTCCCACTGATGTTAATCGGGTCTTGATTCGCTTGACGCTGCTG”: 2.32 z-score; “CCGATTAACATCAGAATTACCCATGATGTTAATCGGGTCTTGATTCGCTTGACGCTGCTG”: 3.58 z-score; “CCGATTAACATCAAGGGGGTAAATGATGTTAATCGGGTCTTGATTCGCTTGACGCTGCTG”: 4.26 z-score.
“CCGATTAACATCAACGGGAATTCTGATGTTAATCGGGTCTTGATTCGCTTGACGCTGCTG” came in with a binding signal of 4.74 z-score.
In turn, “CCGATTAACATCAGGGAATTGTATGATGTTAATCGGGTCTTGATTCGCTTGACGCTGCTG” came in with a binding signal of 4.7 z-score.
Regarding “CCGATTAACATCAGTAATTCCCATGATGTTAATCGGGTCTTGATTCGCTTGACGCTGCTG”, the binding signal is 4.24 z-score.
Take “CCGATTAACATCACGGGACTCCCTGATGTTAATCGGGTCTTGATTCGCTTGACGCTGCTG”: the binding signal turned out to be 5 z-score.
On the same count and under the same terms, next, “CCGATTAACATCAGGGGGTACCCTGATGTTAATCGGGTCTTGATTCGCTTGACGCTGCTG”: 6.6 z-score.

For the origin of these results see paper PMC5700166.
